Data on 21 molecules can be found in PubChem BioAssay (NCI).

Molecules are shown by their SMILES. Where “and” joins values, the source holds several entries; their conditions need not be identical. Equal values may be shown once. About 79,000 compounds went through this panel and 15% of them were active in at least one assay; those are over-represented in the sample as a whole. A number with no mark means an inactive call. Calls of active or inactive are those of the source. Cut-off read from the data, not from the text of the source: active = growth inhibition above about 70%; inactive = the rest.

Test [1] in a line: NCI Yeast Anticancer Drug Screen. Data for the rad50 strain (AID 155).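 Note: 0% = growth of vehicle-only cultures of the same strain.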 Particulars: S. cerevisiae rad50 strain growth inhibition, hits give high values; at 50.0 µM unless noted. The gist of the method: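 Inhibition values express reduced yeast growth in compound-treated cultures relative to vehicle-treated controls.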
Test [2] can be described thus: NCI Yeast Anticancer Drug Screen. Data for the mec2-1 strain (AID 157). Conditions: S. cerevisiae mec2-1 strain, hits give high values; at 50.0 µM unless noted. The method in brief:
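Vehicle-treated cultures served as reference for growth inhibition of compound-exposed mec2-1 yeast.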

Test [3] can be described thus: NCI Yeast Anticancer Drug Screen. Data for the sgs1 mgt1 strain (AID 161).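 Note: 0% = growth of cultures given vehicle only.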 Particulars: S. cerevisiae sgs1 mgt1 strain, hits give high values; at 50.0 µM unless noted. The method in brief: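 Read-out: growth inhibition vs vehicle controls. Cells: mutant yeast strain deficient in DNA damage repair.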
A short description of test [4]: NCI Yeast Anticancer Drug Screen. Data for the cln2 rad14 strain (AID 165).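 Note: 0% = growth equal to vehicle treated cultures.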 Particulars: S. cerevisiae cln2 rad14 strain, hits give high values; at 50.0 µM unless noted. The gist of the method: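 Each compound was tested on cln2 rad14 yeast. Inhibition of growth was calculated against vehicle-exposed controls.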
The nature of test [5]: NCI Yeast Anticancer Drug Screen. Data for the bub3 strain (AID 167). Conditions: S. cerevisiae bub3 mutant strain, hits give high values; at 50.0 µM unless noted. The gist of the method: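 Steps: expose the mutant yeast strain to compound; grow alongside vehicle-treated cultures; measure growth; express inhibition against the vehicle cultures.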
A short description of test [6]: NCI Yeast Anticancer Drug Screen. Data for the mlh1 rad18 strain (AID 175). Conditions: S. cerevisiae mlh1 rad18 strain growth inhibition, hits give high values; at 50.0 µM unless noted. The method in brief: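 Vehicle-treated cultures served as the reference for growth inhibition in a yeast strain carrying DNA damage repair alterations exposed to each compound.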

Regarding `S=c1c2[nH]cnc2ncn1CCSC1=NC=NC2=NC=NC21` (stereo unspecified), the growth inhibition in test [1] is 27.8%; in test [2], -23.6%; in test [3], -26.9%; in test [4] it was -22.8%; in test [5] it was -55%; in test [6], -8.6%.
Turning to `O=C(Nc1nncs1)c1cnccn1`, the growth inhibition in test [1] was -1.85%; in test [2], -6.3%; in test [3] it was 14.2%; in test [4], -3.15%; in test [5] it was 11.3%; in test [6] it was -71.5%.
Regarding `CC(C)CC(C(=O)NC1CCCCC1)N1C(=O)c2ccccc2C1=O` (stereo unspecified), the growth inhibition in test [1] was -17.1%; in test [2], 1.9%; in test [3], -4.3%; in test [4], -8.2%; in test [5], -4.4%; in test [6], 20.7%.
With `N#CC1=C(NC(N)=O)CCCC1`, the growth inhibition in test [1] is -0.7%; in test [2] it was 36.7%; in test [3], 10.7%; in test [4], 35.3%; in test [5], 10.1%; in test [6], 5.45%.
`O=c1[nH]c(=O)n(C2OC(CO)C(O)C2O)c2ccccc12` (stereo unspecified): the growth inhibition was 8.3% in test [1]; -6.4% in test [2]; -8% in test [3]; -2% in test [4]; -5.45% in test [5]; 3.8% in test [6].
`OC(c1ccccc1)(c1ccccc1)C1/C(=C/c2ccccc2)C1Cc1ccccc1` (stereo unspecified): the growth inhibition in test [1] is 4.85%; in test [2], 2.4%; in test [3], -7.9%; in test [4] it was -8.1%; in test [5], -3.75%; in test [6], 3%.
Regarding `O=C(O)C(NCCCCCNC(C(=O)O)c1ccccc1)c1ccccc1` (stereo unspecified), the growth inhibition in test [1] is 15.8%; in test [2] it was 21.2%; in test [3] it was 15.9%; in test [4], 24.9%; in test [5], 13.9%; in test [6], 24.6%.
Take `CS(=O)(=O)CS(C)(=O)=O`: the growth inhibition in test [1] was 18.9%; in test [2], 6.15%; in test [3] it was 8.2%; in test [4] it was 14.5%; in test [5], 0.25%; in test [6], 27.9%.
Turning to `Cc1cc(N)c(N)cc1C`, the growth inhibition is 45.1% in test [1]; 4.15% in test [2]; 52.2% in test [3]; 20.1% in test [4]; 35.9% in test [5]; 38.5% in test [6].
Turning to `COc1ccccc1/C=C\C#N`, the growth inhibition in test [1] was -9.2%; in test [2], -6.1%; in test [3], -6.45%; in test [4] it was -28%; in test [5] it was -29.2%; in test [6], -13.4%.
Regarding `CCCC(C)C(C(=O)OCC)C(=O)OCC` (stereo unspecified), the growth inhibition in test [1] was 2.6% and -5.35%; in test [2], -14.5% and -5.6%; in test [3] it was -9.85% and 10.9%; in test [4] it was 21.5% and -17.4%; in test [5], -11.3% and -14%; in test [6] it was -15.3% and -7.4%.
Consider `CN(N=O)C(=O)NCCn1cnc2c(=O)[nH]cnc21`, for which the growth inhibition in test [1] is -6.55%; in test [2] it was 14.4%; in test [3], -5.35%; in test [4], -56.8%; in test [5], 1.2%; in test [6] it was -11.8%.
Take `O=[N+]([O-])c1ccccc1N1CCCCC1`: the growth inhibition in test [1] is 23.9%; in test [2], 7.05%; in test [3], 14.9%; in test [4], 25.6%; in test [5], -4.05%; in test [6] it was 27.2%.
`COc1ccc(C(=O)CN2CCN(c3ccccc3)CC2)cc1`: the growth inhibition in test [1] was 14.7%; in test [2] it was -7.05%; in test [3] it was 17.1%; in test [4], -52.6%; in test [5], 23%; in test [6], 5.35%.
For `N#CC(c1ccccc1)c1ccc2ccccc2n1` (stereo unspecified), the growth inhibition in test [1] is 23.6%; in test [2] it was 7.4%; in test [3], 10.8%; in test [4], 2.6%; in test [5] it was 33.5%; in test [6] it was -0.9%.
As for `C/C(=N\NC(=S)Nc1nccs1)c1ccccn1`, the growth inhibition in test [1] was 96.7% (active); in test [2], 97.8% (active); in test [3], 97.6% (active); in test [4] it was 90.5% (active); in test [5], 96% (active); in test [6] it was 98.4% (active).
As to `c1ccc2c(c1)Cc1cc3ccccc3cc1C2`, the growth inhibition in test [1] is -32.2%; in test [2], -44.9%; in test [3], -29.5%; in test [4], 0.75%; in test [5] it was -33.2%; in test [6], -27.8%.
As to `C/C(CCC(CC(=O)O)C(C)C)=N\NC(N)=O` (stereo unspecified), the growth inhibition in test [1] is -5.85%; in test [2], 1.8%; in test [3], -6.65%; in test [4] it was -35.9%; in test [5], -27.4%; in test [6] it was 4.65%.
For the molecule `CCOC(OCC)C(=O)NC(Cc1ccccc1NC(=O)c1ccccc1)c1ccc2c(c1)OCO2` (stereo unspecified), the growth inhibition was 35.6% in test [1]; -1.05% in test [2]; 3.9% in test [3]; 4.8% in test [4]; 3.25% in test [5]; 21.4% in test [6].
With `O=S(=O)(NCCSSCCNS(=O)(=O)c1ccccc1)c1ccccc1`, the growth inhibition in test [1] is 45%; in test [2] it was 17.5%; in test [3], 51.6%; in test [4] it was 16.6%; in test [5] it was 23.6%; in test [6], 34.7%.
Consider `CCOC(=O)[C@]12C3C=CC(C3)C1C(=O)C1OC12` (stereo partly specified), for which the growth inhibition was -29% in test [1]; -26.8% in test [2]; -19.3% in test [3]; -0.5% in test [4]; -26.6% in test [5]; -45.1% in test [6].
